Among the data in PubChem BioAssay AID602250 (The Scripps Research Institute Molecular Screening Center, 2012) are inhibition values, retold here.

Each structure is given as a SMILES string. About 2,200 (0.61%) of roughly 360,000 compounds were called active. Many of the other results were omitted from the sample, so actives are more common in it than they were. Unmarked numbers belong to inactive results.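 Rule for the calls: active = inhibition above a per-plate cutoff, the plate's mean sample inhibition plus 3 SD (cut at about 24% in these data); inactive = the rest.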

The assay in a line: nonselective inhibitors of ATP calcium response in CHO-K1, primary screen, counter-screen for M1 antagonist project, cell-based, Fluo-8 calcium fluorescence, full deck, 1536-well (AID 602250).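 Note: 0% = DMSO plus EC80 ATP and 100% = DMSO alone without ATP.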 The following applies: CHO-K1 parental, ATP-induced calcium, Fluo-8 fluorescence; at 3 µM; active compounds read high. (A counterscreen serves to expose hits that act by an unwanted route or on another target.)
As for `CC(=O)c1cccc(NC(=O)C2CCCN2S(=O)(=O)c2cccc3nsnc23)c1` (stereo unspecified), the inhibition is 5.27%.
For `O=C(NCc1ccccc1)C1c2ccccc2OCC(=O)N1C1CC1` (stereo unspecified) the value was 0.77%; for `CCN1C(=O)C(C(=O)NC(C)c2ccccc2)C2CC1(C)Oc1ccccc12` (stereo unspecified), -9.9%.
Turning to `Cc1ccccc1N(C(=O)Cc1cccs1)C(C(=O)NC1CCCCC1)c1cn(C)nc1C` (stereo unspecified), the inhibition is -4.07%.
As to `CC(=O)NCCc1ccc(S(=O)(=O)Nc2ccc(C)c(S(=O)(=O)N3CCOCC3)c2)cc1`, the inhibition was 11%.
As for `COC(=O)c1ccc(CN2CCCC(C(=O)Nc3cccc(-n4cnnn4)c3)C2)cc1` (stereo unspecified), the inhibition was 0.04%.
For `Cc1cccc(C)c1Nc1nnc(SCC(=O)NCCCN2CCCC2=O)s1` the value was -7.35%; for `CCN(CC(=O)Nc1ccc2c(c1)OCO2)S(=O)(=O)c1ccccc1`, -6.57%.
Take `CCNC(=S)NNC(=O)C1CCN(Cc2ccccc2)CC1`: the inhibition was -12.2%.
In the case of `O=C(Nc1ccc(Cl)cc1)c1csc([C@H]2C[C@H](O)[C@@H](CO)O2)n1`, the inhibition was 20.1%.
On to `Clc1cc(NC2CCCCC2)ncn1`, for which the inhibition was 0.49%.
Take `COc1ccccc1CNC(=O)c1cc(-c2cc(Cl)ccc2C)n[nH]1`: the inhibition is -17.7%.
Consider `COc1ccc(N2C(=O)CC(Sc3n[nH]c(-c4ccc(C)cc4)n3)C2=O)cc1` (stereo unspecified), for which the inhibition was 24.5% (active).
As to `CNS(=O)(=O)c1ccc2c(c1)[nH]c(=S)n2C`, the inhibition is 35.9% (active).
Consider `CCOC(=O)C1C(=O)C=C(c2ccc(OC)cc2)CC1c1ccco1` (stereo unspecified), for which the inhibition was -9.22%.
Turning to `Cc1ccc(N2C(=O)CC(Sc3ncn[nH]3)C2=O)cc1` (stereo unspecified), the inhibition is -12.5%.
With `CCN(CC(=O)NCc1cccs1)C(=O)/C=C/c1ccc(C)cc1`, the inhibition is -10.9%.
Consider `Cn1c(SCC(=O)N2CCCCC2)nc2c(c1=O)SCC2`, for which the inhibition is 8.86%.
Then `COc1cc(C(c2c(NC(=O)c3ccco3)sc(C)c2C)N2CCOCC2)cc(OC)c1OC` (stereo unspecified), with 5.36%; and `Cc1cc(C)c(C#N)c(N2CCC(C(N)=O)CC2)n1`, with 23.7% (active); and `COC(=O)c1ccc(C(=O)NC2CC(C)(C)Cc3c2cnn3-c2ccc(F)cc2)nc1` (stereo unspecified), with -7.53%.
For `CCNC(=O)c1cccc(NC(=O)C2CC(=O)N(CCc3ccccc3)C2)c1` (stereo unspecified), the inhibition was -8.93%.
Take `COc1cc(O)c2c(=O)c3c(O)c(O)ccc3oc2c1OC`: the inhibition was -9.49%.
`O=C(Nc1ccccc1)Nc1nnc(COc2ccccc2F)s1`: the inhibition was 7.01%.
Regarding `OC(COc1ccccc1)CN1CCN(c2cccc(Cl)c2)CC1` (stereo unspecified), the inhibition was -14.9%.
`CCC1=NN(C(=O)Cc2ccc([N+](=O)[O-])cc2)C(O)(c2ccc(Br)cc2)C1` (stereo unspecified): the inhibition is -13.2%.
Turning to `Cc1ccc(S(=O)(=O)N2CCC(=O)N([C@H](COCc3ccccc3)C(C)C)CC2)cc1`, the inhibition is 41.5% (active).
Consider `Cc1cc(NC(=O)CCS(=O)(=O)c2ccc(F)cc2)no1`, for which the inhibition is -0.17%.
Take `O=C(O)c1ccccc1-c1ccccc1C(=O)Nc1nccs1`: the inhibition is -12.8%.
As to `Cc1ccccc1Cn1nc(C)c(NC(=O)C(F)(F)F)c1C`, the inhibition was -5.32%.
In the case of `CC(=O)Nc1cccc(NC(=O)c2c(-c3ccccc3)noc2C)c1`, the inhibition was 26.9% (active).
As for `NC1=NC2(CCCCC2)N(c2ccc(F)cc2F)C(N)=N1`, the inhibition is 13.8%.
As for `Cc1cccn2c(=O)c3cc(C(=O)NCCN4CCOCC4)c(=N)n(Cc4cccnc4)c3nc12`, the inhibition was 6.02%.
On to `O=C1CN(C(=O)COC(=O)c2cnc(Cl)c(Cl)c2)c2ccccc2N1`, for which the inhibition is -25%.
Regarding `O=C(Nc1nnc(C2CC2)s1)c1ccccn1`, the inhibition was -5.35%.
For `Cc1cc(-c2nnc(SCC(=O)Nc3ccc(S(N)(=O)=O)cc3)n2N)n[nH]1`, the inhibition was -13.8%.
Consider `O=C(c1ccc(S(=O)(=O)N2CCOCC2)cc1)N1CCN(c2ccccc2)CC1`, for which the inhibition is 24.7% (active).
Turning to `Cc1cccc2cc3c(N)c(C(=O)N4CCCc5ccccc54)sc3nc12`, the inhibition is 13.5%.
With `COc1cccc(N2CCN(C(=O)C3CCCN(S(=O)(=O)c4cnc[nH]4)C3)CC2)c1` (stereo unspecified), the inhibition is 2.59%.
Turning to `CN1CCc2c(sc3c2c(NCc2ccco2)nc2nnnn23)C1`, the inhibition was -19.9%.
As for `CCCCn1c(=S)[nH]c2cc(S(=O)(=O)N3CCCCC3)ccc21`, the inhibition is -12.6%.
Turning to `O=C(CCc1nnc(Cc2ccc3c(c2)OCO3)o1)NCCc1ccccc1Cl`, the inhibition is -0.82%.
For `CCOC(=O)C1(CCOC)CCN(Cc2cc3ccccc3s2)CC1`, the inhibition is -9.7%.
For `O=C(Nc1c(C(=O)N2CCCCC2)cnn1-c1ccccc1)c1ccco1` the value was -0.49%; for `CCNC(=S)NNC(=O)Cc1ccccc1`, 32.5% (active); for `O=C(C1CCN(S(=O)(=O)c2cccs2)CC1)N1CCCCCC1`, -13.2%.
On to `C[C@H](NC(=O)[C@@H]1CCCN1C(=O)[C@@H]1CCCN1C(=O)c1ccccc1)c1ccccc1`, for which the inhibition was -24.1%.
For `CC1(C)CC(=O)C2=C(C1)N=C1SCCC(=O)N1C2c1ccc(C(F)(F)F)cc1` (stereo unspecified) the value was -16.7%.
Then `Cc1ccc(NC(=O)c2oc(=O)c3ccccc3c2-c2ccccc2)c(C)c1`, with -9.65%.
Regarding `COc1cc([N+](=O)[O-])ccc1NC(=O)COC(=O)CCOc1ccc(C)cc1`, the inhibition was -5.41%.
`O=C(NCCN=C1NS(=O)(=O)c2ccccc21)c1ccc(S(=O)(=O)N2CCOCC2)cc1`: the inhibition is 2.91%.
On to `CCOC(=O)N/N=C1\CC(C)S(=O)(=O)c2ccc(Cl)cc21` (stereo unspecified), for which the inhibition was -8.64%.
Turning to `Cc1noc(C)c1S(=O)(=O)Nc1cc(C(F)(F)F)ccc1N1CCOCC1`, the inhibition was 3.45%.
With `Nc1nnc(SCC(=O)Nc2ccc3nc(SCC(=O)Nc4ccccc4)sc3c2)s1`, the inhibition is 30% (active).
Take `CCN(CC)CCn1c2c(c(SCC(=O)Nc3nc4ccccc4s3)nc1=O)CCCC2`: the inhibition was 28.3% (active).
As for `O/N=C(\C[n+]1ccccc1)c1ccc(Br)cc1`, the inhibition is -7.88%.
Take `CN1OC(COC(=O)c2ccc(Cl)cc2)CC1c1ccccc1` (stereo unspecified): the inhibition is 28.7% (active).
As to `COC(=O)C1=C(C(=O)OC)C2(OC1c1ccc(Br)cc1)C(=O)c1ccccc1C2=O` (stereo unspecified), the inhibition was -3.96%.
With `CSc1ccccc1NC(=O)c1ccc2c(c1)CCN2S(C)(=O)=O`, the inhibition is -14.8%.
With `CCCCCCN1C[C@@H](O)[C@H](n2cc(COC(=O)c3ccccc3)nn2)C[C@@H]1c1ccc(Cl)cc1`, the inhibition was 0.85%.
For `Cc1ccccc1N1CCN(C2CCCN(C(=O)c3cn4c(C)cccc4n3)C2)CC1` (stereo unspecified) the value was -0.61%; for `COc1ccc(NS(=O)(=O)c2ccc(Oc3c(C#N)cccc3C#N)cc2)cc1`, 49.1% (active).
As to `N/C(=N\OC(=O)N1c2ccccc2Sc2ccccc21)c1ccc(Br)cc1`, the inhibition is -4.6%.
For `Cc1ccc(S(=O)(=O)N2CCN(C(=O)c3cccs3)CC2)cc1` the value was -9.88%.
With `CCO/N=C(/C)c1c(O)cc(-c2ccccc2)n(-c2ccccc2)c1=O`, the inhibition was -7.62%.
For `O=C(c1ccc(C(F)(F)F)cc1)C1CCCN(C(=O)c2csnn2)C1` (stereo unspecified), the inhibition was -23.1%.
For the molecule `Cc1ccc(C(=O)Nc2ccn(C)n2)cc1`, the inhibition is -13.4%.
Consider `N/C(=N\OC(=O)/C=C/c1ccccc1)c1ccc(Br)cc1`, for which the inhibition is 24.5% (active).
As to `Cc1ccc(S(=O)(=O)c2ccc(Cl)cc2)cc1S(=O)(=O)NC(C(=O)O)C(C)C` (stereo unspecified), the inhibition was -0.98%.
For `CC(C)C(NC(=O)c1c(F)cccc1F)C(=O)NNC(=O)c1ccccc1` (stereo unspecified), the inhibition is -6.47%.
Then `Cc1cccn2c(=O)c3cc(C#N)c(=O)n(CCCN4CCOCC4)c3nc12`, with 25.6% (active).
Turning to `CCOC(=O)c1c(N=CN(C)C)c(C#N)c2n1CCCC2`, the inhibition is -8.04%.
With `COc1ccc(OC)c(S(=O)(=O)N2CCCC(C(=O)NCCc3ccccc3)C2)c1` (stereo unspecified), the inhibition is -10.1%.
`O=C(Nc1ccc(-c2ccc3nncn3n2)cc1)C1CCCCC1`: the inhibition was -5.78%.
Take `CC(C)(C)NC(=O)Cn1nnc(-c2ccccc2Cl)n1`: the inhibition was -23%.
As for `COc1ccc(CC(=O)Nc2nc(-c3ccc(F)c(F)c3)cs2)cc1OC`, the inhibition was 32.9% (active).
For `O=C(CC(O)(C(F)(F)F)C(F)(F)F)Nc1ccc(Cl)c(Cl)c1`, the inhibition is 42.9% (active).
In the case of `CCOC(=O)C1=CC[C@@H](c2ccccc2)N(S(=O)(=O)c2ccc(C)cc2)[C@H]1c1cccc(OC)c1`, the inhibition was 8.14%.
As to `CCC(=O)N1c2ccc(S(=O)(=O)CCC(=O)N3CCN(c4ccccc4)CC3)cc2CC1C` (stereo unspecified), the inhibition was 24.5% (active).
Regarding `COc1ccc(CCNC(=O)Cc2ccc(C)cc2)cc1OC`, the inhibition was 8.59%.
As for `O=C(NNc1nc(N2CCCC2)nc(N2CCCC2)n1)c1ccccc1`, the inhibition was -8.06%.
For the molecule `O=C(O)CCn1c(SCc2cc(=O)n3ccccc3n2)nc2ccsc2c1=O`, the inhibition is -10.2%.
Then `Cc1ccc(CNC(=O)CCNS(=O)(=O)c2cccc3nonc23)cc1`, with -10.2%.
For `CSc1nsc(NC(=O)Nc2ccccc2)n1` the value was 28.2% (active); for `Cc1onc(-c2c(F)cccc2Cl)c1C(=O)N(C)CC(=O)Nc1cccc(F)c1`, -0.6%.
As for `CCSc1nc2c(c(=O)[nH]1)C(c1cccnc1)C(C(=O)OC(C)C)=C(C)N2` (stereo unspecified), the inhibition is 25.5% (active).
In the case of `COc1cc(C(=O)NCc2ccc3c(c2)cc(C)n3C)cc(OC)c1OC`, the inhibition was 19.1%.
As to `O=C(Nc1ccc([N+](=O)[O-])cc1)OCCc1ccccn1`, the inhibition is -2.63%.
`COc1ccc(CCNc2ncnc3nc[nH]c23)cc1OC`: the inhibition was 10.8%.
Regarding `O=C(NNC(=S)NCc1ccccc1)c1ccc(OC(F)F)cc1`, the inhibition was -9.25%.
Take `O=C(COC(=O)C1(c2ccc(F)cc2)CCCC1)N1CCNC1=O`: the inhibition was -20.1%.

Broadly, the inhibition is the drop in the measured response relative to a control, in per cent.
